Shown are actives, neighbours in structure and some others; about 1.8% of the full set was active somewhere.
LANA-H2A inh = blocks KSHV LANA binding to histone H2A/H2B | Q9QR71 | cell-free LANA-H2A/H2B peptide, fluorescence polarization | inhibition, % (no concentration beside the values) | actives 0.6% (n = 320,000); in the data active = inhibition mostly above about 10%, no sharp cut-off; inactive = mostly below about 6.7%
Pemphigus Ab inh = human desmoglein-3 autoantibody binding inhibition. binding (percent of control), % at 10 µM. P32926. actives 0.48% (n = 310,000). AID 588358. DSG3-coupled beads, scFv-anti-DSG3-GFP binding, flow cytometry; active compounds read low;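 active = binding more than 3 SD below its plate's average and above zero; inconclusive = below that plate limit but binding exactly zero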;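 note: hits lower antibody fragment binding to DSG3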
HDAC3 inhib = blocks human histone deacetylase 3 | actives 0.15% (n = 320,000) | inhibition, % at 8.3 µM | recombinant HDAC3, fluorogenic peptide/trypsin coupled, fluorescence | O15379; in the data active = inhibition above about 26%, passing the limit was not always enough; inconclusive = no clear call, values can overlap the other calls
VLA-4 inh = inhibition in a human VLA-4 binding assay. P13612. VLA-4 expressing cells, ligand binding flow cytometry. inhibition, % (about 7 µM as worked out from the volumes in the protocol). actives 0.2% (n = 330,000)
PKD1 inh = inhibitors of human PKD1 kinase; Q15139; PKD1 kinase fluorescence polarization assay; inhibition, % (no concentration beside the values); actives 0.056% (n = 200,000)
GRK2 inh = inhibitors of human GRK2 displacing RNA aptamer. inhibition of aptamer binding, % at 10 µM. AID 488847. actives 0.59% (n = 330,000). bead flow cytometry, FAM-aptamer displacement from GRK2;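 active = inhibition of aptamer binding above 40%, roughly 3 SD of noise, on plates passing a quality check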;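 note: median bead fluorescence of bound FAM aptamer so fluorescent compounds give negative values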
Target sequence (P25098 whole entry, looked up): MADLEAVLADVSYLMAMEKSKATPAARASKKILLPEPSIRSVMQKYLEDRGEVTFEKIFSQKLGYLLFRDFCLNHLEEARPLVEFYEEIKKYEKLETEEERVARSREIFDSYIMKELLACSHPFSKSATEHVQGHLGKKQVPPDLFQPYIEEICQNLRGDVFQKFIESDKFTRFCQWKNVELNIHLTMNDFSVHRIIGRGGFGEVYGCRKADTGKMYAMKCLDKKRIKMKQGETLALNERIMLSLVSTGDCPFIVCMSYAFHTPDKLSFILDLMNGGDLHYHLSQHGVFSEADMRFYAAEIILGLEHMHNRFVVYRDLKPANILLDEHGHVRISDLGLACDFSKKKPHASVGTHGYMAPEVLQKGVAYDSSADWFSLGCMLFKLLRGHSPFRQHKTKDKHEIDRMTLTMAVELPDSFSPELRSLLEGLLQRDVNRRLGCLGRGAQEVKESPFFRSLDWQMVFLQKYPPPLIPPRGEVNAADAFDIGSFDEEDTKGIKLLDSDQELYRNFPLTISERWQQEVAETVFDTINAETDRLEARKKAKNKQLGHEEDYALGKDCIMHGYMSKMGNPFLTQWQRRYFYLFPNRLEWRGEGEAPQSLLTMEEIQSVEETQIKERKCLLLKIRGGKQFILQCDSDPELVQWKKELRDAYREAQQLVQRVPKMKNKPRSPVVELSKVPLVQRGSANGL
Large screens that a line does not name were inactive. Cut-off read from the data, not from the text of the source, unless noted: active = inhibition above about 50%; inactive = the rest.

O=C(CC1CCCC1)N1CCN(S(=O)(=O)c2ccccc2)CC1	none (no result: PKD1 inh)
CCCCCCCCCCCCCCCC[n+]1ccc(/C=N/O)cc1	LANA-H2A inh 13
Cc1ccc(N(CC(=O)O)C2SC(=O)NC2=O)cc1 (centres undefined)	none
CCOC(=O)c1nn(-c2ccc(F)cc2)c(C)c1C(C)=O	none
CC[C@]12c3[nH]c4cc(CCC(=O)N(C)C)ccc4c3CCN1C(=O)[C@@H](CC(=O)NCc1ccco1)C[C@@H]2C(=O)N1CCN(C(=O)C2CC2)CC1	GRK2 inh 45 (no result: LANA-H2A inh, HDAC3 inhib, VLA-4 inh, PKD1 inh)
O=c1c2cc([N+](=O)[O-])ccc2sn1-c1ccccc1	Pemphigus Ab inh 66 (no result: LANA-H2A inh, HDAC3 inhib, VLA-4 inh, PKD1 inh, GRK2 inh)
O=C1C=CC(=O)c2c(O)c(CO)c(CO)c(O)c21	Pemphigus Ab inh 25 (no result: LANA-H2A inh, HDAC3 inhib, VLA-4 inh, PKD1 inh, GRK2 inh)
COc1cc(/C=C2\C(=O)N(c3ccccc3)N=C2C)ccc1Oc1ccc([N+](=O)[O-])cc1[N+](=O)[O-]	none
COc1ccc(CCNC(=O)c2cccc(Br)c2)cc1OC	none (no result: PKD1 inh)
CC(C)C[C@H](NC(=O)c1[nH]cnc1C(=O)Nc1ccc(CNC(=O)OC(C)(C)C)cc1)C(=O)OC(C)(C)C	HDAC3 inhib 52 (no result: PKD1 inh)
O=C(CSc1nnc(-c2cccnc2)n1-c1ccccc1)Nc1ccccc1	LANA-H2A inh 15
COc1ccc2c3c(cccc13)C(=O)CC2	LANA-H2A inh active (no result: PKD1 inh)
Cc1ccnn1CCC(=O)N1CCCC(Nc2ccc(F)c(F)c2)C1 (centres undefined)	Pemphigus Ab inh 0.9 (no result: PKD1 inh)
CCC(=O)NC(Nc1c(C)n(C)n(-c2ccccc2)c1=O)C(Cl)(Cl)Cl (centres undefined)	none
Cc1cc(=O)oc2cc(OCc3ccc(C(=O)OCC(=O)N(C)C4CCS(=O)(=O)C4)cc3)ccc12 (centres undefined)	none (no result: PKD1 inh)
Cc1ccc(NC(=S)N/N=C2/CCCCc3ccccc32)cc1	none (no result: PKD1 inh)
COc1ccccc1-c1nc(C(=O)NCC2CCCO2)cc2c1[nH]c1ccccc12 (centres undefined)	Pemphigus Ab inh 77 (no result: PKD1 inh)
CC1=NN(C(=O)c2ccc(Cl)cc2)C(O)(c2ccccc2)C1 (centres undefined)	LANA-H2A inh 9.9 (no result: PKD1 inh)
Cc1cc(C)c2c(N)c(C(=O)N/N=C/c3ccccc3)sc2n1	none (no result: Pemphigus Ab inh, PKD1 inh)
O=C(CCNS(=O)(=O)c1ccccc1)OCC(=O)c1ccc[nH]1	none (no result: PKD1 inh)
CCOc1ccc(/C=N/NC(=O)Cc2csc(Nc3cccc(C(F)(F)F)c3)n2)c(OCC)c1	HDAC3 inhib 36
CC(C)(CN1CCc2ccccc2C1)NS(=O)(=O)c1ccc(Cl)cc1	LANA-H2A inh 25 (no result: PKD1 inh)
COc1ccc(C2=Nn3c([n+](C)c4ccccc43)SC2)cc1	HDAC3 inhib 31
S=c1[nH]nc(-c2ccccn2)n1/N=C/c1ccc(Br)s1	Pemphigus Ab inh 65
COc1cc(/C=N/NC(=O)CC#N)ccc1Oc1nc(Cl)ncc1F	none (no result: PKD1 inh)
CCOc1ccc(C2CC(c3ccccc3C)n3nc(N)nc3N2)cc1 (centres undefined)	LANA-H2A inh 33
COC(=O)C1=C(C)NC(C)=C(C(=O)OC)C1c1ccc(-c2cccc([N+](=O)[O-])c2)o1	HDAC3 inhib 35 (no result: PKD1 inh)
Cc1ccnn1CCC(=O)N1CCCC(Nc2ccc(C(C)C)cc2)C1 (centres undefined)	none (no result: LANA-H2A inh, HDAC3 inhib, VLA-4 inh, PKD1 inh, GRK2 inh)
CCN1CCN(C(=O)CCc2nnc(CCc3ccc(OC)cc3)o2)[C@@H](C)C1=O	none (no result: PKD1 inh)
Cc1ccsc1C(=O)NNC(=O)COc1ccccc1Cl	Pemphigus Ab inh -0.8 (no result: PKD1 inh)
O=C(Oc1ccc(=O)n(-c2ccccc2)n1)c1cccc(Cl)c1	HDAC3 inhib 44
CC(=O)N1CCC(=NNC(=O)c2cccs2)CC1	none
COc1ccccc1N1CCN(C2CC(=O)N(c3cccc(Cl)c3)C2=O)CC1 (centres undefined)	LANA-H2A inh 21 (no result: PKD1 inh, GRK2 inh)
Cc1ccc(-c2cn3cccnc3n2)cc1NC(=O)c1ccc(Br)o1	Pemphigus Ab inh 81
COc1ccc(OC)c(C2=CC(=O)C[C@H](c3ccc4c(c3)OCO4)C2)c1	none (no result: PKD1 inh)
O=C(c1ccccc1)C1CC=CCC1C(=O)c1ccccc1 (centres undefined)	none (no result: LANA-H2A inh, HDAC3 inhib, VLA-4 inh, PKD1 inh, GRK2 inh)
O=C(CC1C[C@H](C(=O)N2CCOCC2)[C@@]2(CCC3CCCC3)c3[nH]c4ccccc4c3CCN2C1=O)NCCc1ccccn1 (some centres undefined)	LANA-H2A inh 105 (no result: PKD1 inh)
CN(CC(=O)Nc1cccc(F)c1)C(=O)c1ccc(C2SCCS2)cc1	HDAC3 inhib 59.1 (no result: PKD1 inh)
COc1cccc(COC(=O)C2CCN(S(=O)(=O)c3ccc(C)cc3)CC2)c1OC	none (no result: PKD1 inh)
C#CCOCCOCCOCCNc1nc(N2CCN(C(=O)CCCCCCCCCCNC(=O)[C@@H](CCC(=O)O)n3cc(CCCCCN)nn3)CC2)nc(N2CCN(C(=O)CCCCCCCCCCNC(=O)[C@H](CO)n3cc(CCCSC)nn3)CC2)n1	none (no result: PKD1 inh)
COc1ccc(C(=O)OCC(=O)c2ccco2)cc1[N+](=O)[O-]	none (no result: LANA-H2A inh, HDAC3 inhib, VLA-4 inh, PKD1 inh, GRK2 inh)
NC(=O)C[C@H]1NC(=O)[C@H](CCC(=O)O)NC(=O)c2cc([N+](=O)[O-])cc(I)c2NCCC[C@@H](C(N)=O)NC1=O	none
CC1(c2ccccc2)NC(=O)N(CC(=O)Nc2ccccc2N2CCCC2)C1=O (centres undefined)	none (no result: PKD1 inh)
COc1cccc(CN(C)C(=O)c2ccc(NC(=O)CC3SC(N4CCCC4)=NC3=O)cc2)c1OC (centres undefined)	none (no result: PKD1 inh)
C/C(Cl)=C/Cn1c(SCC(C)C)nc2c1c(=O)[nH]c(=O)n2C	none (no result: Pemphigus Ab inh, PKD1 inh)
O=C(Cc1ccc(Cl)cc1)N1CCc2ccccc2C1	LANA-H2A inh 20.0 (no result: PKD1 inh)
C=CCNC(=S)Nc1ccc(Br)cc1F	LANA-H2A inh 12.6
CCOC(=O)CSc1n[nH]c(NC(=O)c2cccc(C)c2)n1	HDAC3 inhib 90
COc1ccccc1NC(=O)c1c([N+](=O)[O-])cnn1C	LANA-H2A inh 15 (no result: PKD1 inh)
Cc1cccc(NC(=O)CSc2ccc3nnc(-c4cccnc4)n3n2)c1	LANA-H2A inh 13 (no result: PKD1 inh)
CC1(C)CC2(CCO1)OC(=O)CC2C(=O)Nc1c(Cl)cccc1Cl (centres undefined)	none (no result: Pemphigus Ab inh, PKD1 inh)
COc1ccccc1NC(=O)CCC(=O)Nc1ccccc1OC	none
COc1cccc(-c2ncc3ccccc3c2COC(=O)c2ccc(C(F)(F)F)cc2)c1	none (no result: PKD1 inh)
O=C(CSc1ccc2nnc(-c3cccnc3)n2n1)Nc1ccccc1F	none (no result: LANA-H2A inh, HDAC3 inhib, VLA-4 inh, PKD1 inh, GRK2 inh)
CSc1nsc(SCC(=O)Nc2ccc(C(C)=O)cc2)n1	none
COc1ccc(-c2cn3ccc4ccccc4c3n2)cc1	Pemphigus Ab inh 86.3
O=C(C1CCN(S(=O)(=O)c2cccc3cccnc23)CC1)N1CCCC1	Pemphigus Ab inh 89
c1cnc2c(C3NCCc4c3[nH]c3ccccc43)cccc2c1 (centres undefined)	none
Cc1cc(CNCCN(C)C)c(C)n1-c1cc(S(=O)(=O)N2CCOCC2)ccc1N1CCCC1	none (no result: LANA-H2A inh, HDAC3 inhib, VLA-4 inh, PKD1 inh, GRK2 inh)
CCCc1cc(=O)[nH]c2nnc(SCC(=O)Nc3cccc(NC(C)=O)c3)n12	none (no result: LANA-H2A inh, HDAC3 inhib, PKD1 inh)
O=S(=O)(Nc1ccc2c(c1)OCO2)c1ccc(F)c(F)c1	LANA-H2A inh 27 (no result: PKD1 inh)
O=c1c2cccnc2[nH]c(=S)n1CCC1=CCCCC1	GRK2 inh 70.0 (no result: Pemphigus Ab inh)
CCOC(=O)c1ccc(NC(=O)CCCN2C(=O)NC3(CCCC3)C2=O)cc1	LANA-H2A inh 12.4 (no result: PKD1 inh)
Cc1ccc(C(=O)C2=C(O)C(=O)N(c3ncccn3)C2c2ccccc2F)o1 (centres undefined)	none (no result: PKD1 inh)
Cc1cc(=O)oc(C)c1C(=O)OCC(=O)c1ccc(Cl)c(Cl)c1	Pemphigus Ab inh 82
